62 compounds from PubChem BioAssay AID680 (PCMD, 2007) can be followed below.

Among all 62,000 compounds or so, about 120 (0.19%) were called active. Many of the other results were omitted from the sample, so actives are more common in it than they were. Unmarked numbers belong to inactive results. Cut-off read from the data, not from the text of the source: active = inhibition above about 20% (passing the limit was not always enough); inactive = the rest.

The target of the test is Coagulation factor XI (Homo sapiens) (UniProt P03951). Nature of the test: human factor XIa inhibition by mixtures – biochemical, 10-compound mixtures, primary screen (AID 680).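 Note: each value is inhibition by a whole ten-compound pool holding the compound; 0% = enzyme with no mixture and 100% = wells lacking enzyme.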 To be noted: purified FXIa, fluorogenic substrate, pooled mixtures; at 5 µM; hits give high values.
Sequence of Coagulation factor XI (Homo sapiens) (P03951 19-387 limits assumed): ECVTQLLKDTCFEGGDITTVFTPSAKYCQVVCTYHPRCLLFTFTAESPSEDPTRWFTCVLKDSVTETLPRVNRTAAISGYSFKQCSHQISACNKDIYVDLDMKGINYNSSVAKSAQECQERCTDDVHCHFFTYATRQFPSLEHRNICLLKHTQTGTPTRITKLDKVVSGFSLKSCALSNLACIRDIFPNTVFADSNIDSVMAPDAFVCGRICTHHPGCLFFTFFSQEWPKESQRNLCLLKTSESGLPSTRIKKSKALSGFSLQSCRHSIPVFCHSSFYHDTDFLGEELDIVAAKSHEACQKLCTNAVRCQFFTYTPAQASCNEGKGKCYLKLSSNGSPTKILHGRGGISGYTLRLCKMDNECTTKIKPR
Sequence of Coagulation factor XI (Homo sapiens) (P03951 388-625 limits assumed): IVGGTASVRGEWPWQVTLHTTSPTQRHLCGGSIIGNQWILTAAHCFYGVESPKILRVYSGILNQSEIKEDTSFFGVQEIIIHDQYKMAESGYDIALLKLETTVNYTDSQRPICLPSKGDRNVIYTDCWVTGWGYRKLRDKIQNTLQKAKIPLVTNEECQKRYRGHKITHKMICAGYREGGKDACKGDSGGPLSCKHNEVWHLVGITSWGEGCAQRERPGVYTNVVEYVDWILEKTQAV
As a reminder, the inhibition is the relative decrease from the control value, in per cent. Regarding `O=C(c1cccc2ccccc12)N1CCN(c2ccccc2F)CC1`, the inhibition is -1.32%.
Regarding `Fc1ccccc1OCCSc1nc2ccccc2o1`, the inhibition is 5.06%.
Next, `COC(=O)CN(c1cccc(C(C)=O)c1)S(C)(=O)=O`: 2.59%; `Cc1ccc(-c2csc3nnc(SCC(=O)NCc4ccco4)n23)cc1`: 25.9% (active); `CCSC(C)CC1C/C(=N/O)c2c(C)noc2C1` (configuration not stated): 0.87%.
Next, `COc1ccc(CCNC(=O)CSc2nnc(CNC(=O)c3cccs3)o2)cc1OC`: 4.31%.
With `CC(C)CNC(=O)c1cc(-c2ccc(Br)cc2)on1` the figure was 5.53%.
Take `O=C(O)CN(Cc1ccco1)S(=O)(=O)c1ccccc1`: the inhibition is 2.68%.
Turning to `CCc1c(C)n([O-])c2c([n+]1=O)CCCCC2`, the inhibition is 5.37%.
As for `CC(C)(C)Oc1ncc(Br)c(OC(C)(C)C)n1`, the inhibition is -2.49%.
For `Cn1c(SCC(=O)OC2CCCCC2)nnc1-c1ccc(S(=O)(=O)N2CCCC2)cc1`, the inhibition is -4.25%.
With `CC(C)(C)n1c(=O)[nH]c2c(c1=O)CCC2` the figure was 5.49%.
Regarding `CCOC(=O)N1CCN(C(=O)CSc2nnc(-c3c[nH]c4ccccc34)n2CCOC)CC1`, the inhibition was 6.18%.
Regarding `CN(C(=O)c1ccno1)c1nnc(-c2cccnc2)s1`, the inhibition is 0.72%.
With `Cc1cc(NC(=O)CCC(=O)N(c2ccccc2)C(C(=O)NC2CCCC2)c2ccncc2)no1` (configuration not stated) the figure was 10%.
Next, `CCCCN(C)C(=O)C1CCN(Cc2ccccn2)CC1`: -2.55%; `O=C(CN1CCN(c2ccccc2F)CC1)c1ccc2c(c1)OCO2`: 4.78%.
Consider `CCC(=O)Nc1ccc(C(=O)CSc2nnc(CNc3ccc(Cl)cc3)o2)cc1OC`, for which the inhibition was 1.04%.
As for `Brc1cccc(-c2nnc3n2CCC3)c1`, the inhibition is 2.48%.
For the compound `CCOC(=O)Cn1c(CN(Cc2ccccc2)Cc2ccccc2)nc2c1c(=O)[nH]c(=O)n2C`, the inhibition is -7.29%.
With `CCc1ccccc1NC1c2ccccc2C(=O)N1c1cccnc1` (configuration not stated) the figure was -0.145%; with `C=CCN(c1ccc(C(N)=O)cc1)S(C)(=O)=O`, 9.34%; with `Cn1c(=NC(=O)c2cnccn2)sc2ccccc21`, 5.25%.
With `CN1CCN(c2cc(=O)n(-c3ccc(Cl)cc3)c(=O)[nH]2)CC1` the figure was -10.3%; with `Cc1c2cn[nH]c(=O)c2c(C)n1Cc1ccc(F)cc1`, 3.31%.
With `CCC(=O)c1ccc(OCC(O)CN2C(=O)NC(C)(C)C2=O)cc1` (configuration not stated) the figure was 11.4%; with `CCOC(=O)c1c(-n2cnnn2)sc(C)c1C`, 13.6%; with `CCOC(=O)N1CCC(O)(c2cc(C)c(C)cc2C)CC1`, 9.28%.
Take `CC(C)(C)NC(=O)C(c1ccncc1)N(C(=O)CNC(=O)c1ccco1)c1ccc2c(c1)OCO2` (configuration not stated): the inhibition is 8.32%.
With `Cc1csc(NC(=O)NC2(C(F)(F)F)Oc3ccccc3O2)n1` the figure was 0.345%; with `CN(C)CCNC(CC(=O)Nc1ccc(Cl)c(Cl)c1)C(=O)O` (configuration not stated), 0.68%.
Next, `COc1ccc(NC(=O)c2c(SC)nsc2SC)cc1`: 4.24%; `COc1ccc(-c2n[nH]c(C)c2-c2ccc(OC)c(OC)c2)c(O)c1`: 5.75%; `CC(C)(C)c1csc(NC2=NS(=O)(=O)c3ccccc32)n1`: 0.915%.
Take `Cc1cc(C(=O)N2CCN(c3ccccn3)CC2)c(C)o1`: the inhibition is 8.12%.
On to `COC(C)(C)[C@]12CC(O)(C(C)C)ON1[C@H]1CCCCC1N2O` (some centres not stated), for which the inhibition is -9.49%.
Take `CCOC(=O)C1=C(C)NC(C)=C(C(=O)OCC)C1C1=COCCO1`: the inhibition is -9.31%.
With `CN1CCN(C(=O)c2ccc(NS(=O)(=O)c3ccccc3)cc2)CC1` the figure was 1.27%; with `COc1cccc(NC(=O)CN(C)S(=O)(=O)c2ccc(C)cc2)c1`, -2.5%.
With `CCOC(=O)Cn1c(=O)oc2cc(S(=O)(=O)NCC3CCCO3)ccc21` (configuration not stated) the figure was 5.99%; with `CC1CN(c2cc(=O)n(-c3cccc(Br)c3)c(=O)[nH]2)CC(C)O1` (configuration not stated), 6.23%.
Take `CC(C)c1nnc(NC(=O)C2CCCN2S(=O)(=O)c2ccc(Cl)cc2)s1` (configuration not stated): the inhibition was 9.37%.
In the case of `CCOC(=O)Cn1c(N)c(C(=O)OC)sc1=S`, the inhibition is -0.995%.
`CC12CN(Cc3ccccc3)CC(C)(CN(Cc3ccccc3)C1)C2=NO`: the inhibition was -5.8%.
As to `CCc1nnc(NC(=O)c2cccs2)s1`, the inhibition is 5.55%.
As to `COC(=O)c1c(NC(=O)c2cccs2)sc2c1CCCC2`, the inhibition is 5.01%.
As for `CCOC(=O)C(CC)Sc1ncnc2c1nnn2-c1ccc(F)cc1` (configuration not stated), the inhibition was 14%.
Consider `OCCCNC(c1ccccc1)c1ccc(O)cc1` (configuration not stated), for which the inhibition is 7.84%.
Next, `COC(=O)[C@@H](NC(=O)NCc1cccc(OC)c1)C(C)C`: -1.25%; `CS(=O)(=O)N1CCCC(C(=O)N2CCOCC2)C1` (configuration not stated): 6.58%; `Cc1nc2nc3c(cn2n1)C(=O)CC(c1ccccc1)C3` (configuration not stated): 1.31%.
On to `O=C(CSc1nnc(-c2cccs2)n1-c1ccccc1)N1CCN(C(=O)c2ccco2)CC1`, for which the inhibition was -14.5%.
Take `Cc1ccc(S(=O)(=O)N2CCC(C(=O)OCC(=O)N3CC(=O)Nc4ccccc43)CC2)cc1`: the inhibition was -8.9%.
In the case of `COC(=O)c1cc(NC2c3ccccc3C(=O)N2c2ccc(Cl)cn2)cc(C(=O)OC)c1` (configuration not stated), the inhibition was 3.54%.
Next, `c1ccc(COc2nsnc2N2CCOCC2)cc1`: 11.9%.
Take `CCn1cc(C(=O)N2CCN(C3CCCCC3)CC2)c2cc(OC)c(OC)cc2c1=O`: the inhibition was 4.42%.
With `COc1ccc(Cc2nnc(NS(=O)(=O)Cc3ccccc3)s2)cc1` the figure was 10.4%.
With `COc1ccc(-c2c(C)nn3c(N4CCC(C(=O)N5CCCCC5)CC4)cc(C)nc23)cc1OC` the figure was 8.56%; with `CN(C)S(=O)(=O)c1ccc(Oc2ccc(S(=O)(=O)N(C)C)cc2)cc1`, 7.21%.
On to `CCC(C)Sc1nnc(-c2c[nH]c3ccccc23)n1CCOC` (configuration not stated), for which the inhibition was 4.33%.
For the compound `CCOc1ccccc1NC(=O)C1CCN(S(=O)(=O)c2c(C)nn(C)c2C)CC1`, the inhibition is 9%.
As for `Cc1ccccc1-c1nc(CS(=O)(=O)CC(=O)N2CCc3ccccc3C2)c(C)o1`, the inhibition is 11.3%.
